41 compounds from ChEMBL document CHEMBL4888484, “Replenishing the malaria drug discovery pipeline: Screening and hit evaluation of the MMV Hit Generation Library 1 (HGL1) against asexual blood stage Plasmodium falciparum ,using a nano luciferase reporter read-out” (2022) can be followed below.

Among all 150,000 compounds or so, about 540 (0.36%) showed an effect of 50% or more. The entries come from a sample that favours strong results as a whole.

For this assay, the system named is Plasmodium falciparum. As to the kind of experiment: Primary screen in NF54 nanoGlo assay, in single point, at 2uM, 72h; a lower Z score goes with more inhibition. The assay is classed as functional, Erythrocyte. The settings on record: timepoint 72 hour.
`COc1cc(-c2n[nH]cc2CN(C[C@H]2CCC(=O)N2)C(C)C)cc(OC)c1OC`: the % Inhibition (as a rule, the change of the read-out against control, counted positive when it falls) was -18% and the Z score worked out at 1.93.

As to `CCCc1cc(-c2nc(-c3ccc(-n4nc(C)cc4N)cc3)no2)n(C)n1`, the “% Inhibition” value is given as 71% and the Z score is listed as -14.18.

For the compound `OCc1cc(CN[C@H]2CCCNc3ccccc32)ccc1F`, the “% Inhibition” value came to 4% and the Z score is recorded as -0.52.

As for `Cc1ccccc1OC[C@@H](O)CN(C(C)C)C(C)C`, the “% Inhibition” value stood at -2% and the Z score is 0.31.

As for `CC[N+](CC)(CC(=O)OC1CC2CCC1(C)C2(C)C)CC(=O)OC1CC2CCC1(C)C2(C)C` (configuration not stated), the “% Inhibition” value was 77% and the Z score is listed as -8.45.

Turning to `CC(CC1OCC(C[N+]2(Cc3ccccc3)CCCCC2)O1)CC(C)(C)C` (configuration not stated), the “% Inhibition” value was 60% and the Z score is -5.21.

On to `O=C1N(CC2CCCCC2)CCC[C@@]1(O)CN1CCOCC1`, for which the “% Inhibition” value was -7% and the Z score was 1.35.

On to `NC(=O)N1CCCC(C(=O)N2CCCC2c2ccc(F)c(F)c2)C1` (configuration not stated), for which the “% Inhibition” value is 0% and the Z score is 0.02.

Regarding `COc1ccccc1Oc1cn[nH]c1-c1ccc(OCc2ccccc2C)cc1O`, the “% Inhibition” value came out at -7% and the Z score is recorded as 0.65.

`Cc1ccc(CN2C[C@@H](CO)[C@H](NC(=O)C3CCC3)C2)o1`: the “% Inhibition” value is recorded as -6% and the Z score stood at 0.86.

For `Cc1nc(-c2ccnc(NCc3cnc(N(C)C)nc3)c2)n[nH]1`, the “% Inhibition” value is given as 5% and the Z score amounted to -0.63.

As to `Cc1cccc2c(-c3cc(N)nc(N)n3)c[nH]c12`, the “% Inhibition” value is on record as 85% and the Z score is on record as -9.19.

On to `O=C(ON1C(=O)CCC1=O)c1cccc(F)c1`, for which the “% Inhibition” value is recorded as 34% and the Z score is given as -3.87.

With `N[C@H]1C[C@H](c2cc(NCCCc3cccnc3)nc(C3CC3)n2)C1`, the “% Inhibition” value is 71% and the Z score is recorded as -7.09.

Turning to `COc1cccc(CN2C(=O)N[C@@](C)(C3CCN(C(=O)c4cccnc4OC)CC3)C2=O)c1OC`, the “% Inhibition” value is 8% and the Z score is -1.05.

For `CN1C(=O)[C@@H]2CC[C@H]1CN(C1CCN(c3ncc4ccc(F)cc4n3)CC1)C2`, the “% Inhibition” value is recorded as 3% and the Z score came to -0.38.

With `Cc1ccc(CN2CCN(C[C@@H](O)Cn3c4ccccc4n4c(=O)cc(C)c(C#N)c34)CC2)c(C)c1`, the “% Inhibition” value came to 86% and the Z score is reported as -13.14.

As to `CCN(CC)CC(O)COc1c(Br)cc(C(C)(C)c2cc(Br)c(OCC(O)CN(CC)CC)c(Br)c2)cc1Br` (configuration not stated), the “% Inhibition” value is reported as 99% and the Z score was -13.36.

As to `COc1ccc(-c2nc(C)c(C(=O)Nc3n[nH]c(CC(C)C)n3)s2)cc1OC`, the “% Inhibition” value stood at 15% and the Z score is reported as -2.32.

For the compound `COc1ccc(F)cc1S(=O)(=O)N1CCn2c(nn(C)c2=O)C1`, the “% Inhibition” value is -13% and the Z score came to 2.3.

In the case of `Cc1nn(C(C)(C)C)c2nc(C3CC3)cc(C(=O)N3CCN(c4ccccc4)CC3)c12`, the “% Inhibition” value is given as 7% and the Z score amounted to -1.07.

As for `CCCN1CCn2nc(-c3nc4cc(OC)ccc4[nH]3)cc2C1`, the “% Inhibition” value turned out to be -3% and the Z score is reported as 0.27.

Regarding `Cc1ccc2[nH]c3c(c2c1)CN(C)CCC3`, the “% Inhibition” value was 4% and the Z score came to -0.52.

For the compound `CC1(N2CCOCC2)CCN(c2ncc(C(F)(F)F)s2)CC1`, the “% Inhibition” value stood at -5% and the Z score is listed as 0.84.

Turning to `CNc1snc(C)c1C(=O)N1CCN(Cc2ccc(-c3cccc(F)c3)s2)CC1`, the “% Inhibition” value is recorded as 2% and the Z score amounted to -0.21.

`O=C(O)c1cccc(CN2CCc3nc(C4CC4)ncc3C2)c1`: the “% Inhibition” value turned out to be -13% and the Z score is reported as 1.45.

Regarding `COc1ccc([C@H]2CC(=O)Nc3cccc4c3c2cn4Cc2ccccc2)cc1`, the “% Inhibition” value is reported as -4% and the Z score stood at 0.51.

With `O=C(NC1CCCCC1)c1nn(-c2ccc(F)cc2)c2ccccc2c1=O`, the “% Inhibition” value is -15% and the Z score was determined as 2.13.

Take `CCc1ccc(C2=C(C)C(N3CCC(C(=O)NC)CC3)=NS2(=O)=O)cc1`: the “% Inhibition” value is reported as -2% and the Z score is 0.29.

Regarding `COC(C)[C@H](C)NCC(C)c1ccccc1` (some centres not stated), the “% Inhibition” value amounted to 73% and the Z score is reported as 1.55.

Take `c1nc(CCNC[C@@H]2CCCN3CCCC[C@H]23)c[nH]1`: the “% Inhibition” value is given as -15% and the Z score worked out at 2.93.

Regarding `CC(=O)Nc1ccc2nc(N3CCC(C(=O)NC4CC4)CC3)cc(C)c2c1`, the “% Inhibition” value is on record as 8% and the Z score was -1.23.

Turning to `COc1ccc(C(=O)C[n+]2cc(-c3cccc(Br)c3)n(C)c2N)cc1`, the “% Inhibition” value was determined as 3% and the Z score is given as -0.43.

As for `FC(F)(F)C1CN(c2nc(-c3ccccn3)nc3c2CCC3)C1`, the “% Inhibition” value came out at 75% and the Z score was -13.36.

As to `COc1ccc(NS(=O)(=O)c2c(C)noc2C)cn1`, the “% Inhibition” value was 3% and the Z score is reported as -0.47.

As to `Cn1nnc(CNC[C@H](O)c2ccc(Cl)c(Cl)c2)n1`, the “% Inhibition” value is reported as 5% and the Z score is -1.08.

In the case of `O=C(NC1=NN2C(=NC(c3ccc(Cl)cc3)=C[C@H]2c2ccc(F)cc2)N1)c1ccc(Cl)cc1`, the “% Inhibition” value was found to be 48% and the Z score is reported as -9.04.

Turning to `O=C(CN1C(=O)c2ccccc2C1=O)NC1CCN(Cc2ccccc2)CC1`, the “% Inhibition” value is listed as 4% and the Z score came to -0.5.

For `Fc1ccc(-c2nc3c(cnn3C3CCCC3)[nH]2)cc1`, the “% Inhibition” value was -6% and the Z score is reported as 0.81.

Turning to `CCc1cccc(NC(=O)N2CCN(c3nccs3)CC2)c1`, the “% Inhibition” value is recorded as -2% and the Z score came to 0.21.

Regarding `COc1c2c(cc3c1[C@H](CC(=O)Cc1ccccc1)[N+](C)(C)CC3)OCO2`, the “% Inhibition” value was -1% and the Z score is 0.08.
